The whole screen tested about 310,000 compounds, of which about 14,000 (4.5%) showed an effect of 50% or more. The effect is printed as a negative number. The full list was thinned out, with strong results kept by preference.
Target: human ether-à-go-go-related gene (hERG) potassium channel (human, UniProt Q12809)
Assay: primary screen, population patch clamp on CHO cells stably expressing hERG; higher = less effect of the substance
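Note: peak tail current of the secondary pulse compared with the same well before compound.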

human ether-à-go-go-related gene (hERG) potassium channel, sequence (Q12809 whole entry, looked up): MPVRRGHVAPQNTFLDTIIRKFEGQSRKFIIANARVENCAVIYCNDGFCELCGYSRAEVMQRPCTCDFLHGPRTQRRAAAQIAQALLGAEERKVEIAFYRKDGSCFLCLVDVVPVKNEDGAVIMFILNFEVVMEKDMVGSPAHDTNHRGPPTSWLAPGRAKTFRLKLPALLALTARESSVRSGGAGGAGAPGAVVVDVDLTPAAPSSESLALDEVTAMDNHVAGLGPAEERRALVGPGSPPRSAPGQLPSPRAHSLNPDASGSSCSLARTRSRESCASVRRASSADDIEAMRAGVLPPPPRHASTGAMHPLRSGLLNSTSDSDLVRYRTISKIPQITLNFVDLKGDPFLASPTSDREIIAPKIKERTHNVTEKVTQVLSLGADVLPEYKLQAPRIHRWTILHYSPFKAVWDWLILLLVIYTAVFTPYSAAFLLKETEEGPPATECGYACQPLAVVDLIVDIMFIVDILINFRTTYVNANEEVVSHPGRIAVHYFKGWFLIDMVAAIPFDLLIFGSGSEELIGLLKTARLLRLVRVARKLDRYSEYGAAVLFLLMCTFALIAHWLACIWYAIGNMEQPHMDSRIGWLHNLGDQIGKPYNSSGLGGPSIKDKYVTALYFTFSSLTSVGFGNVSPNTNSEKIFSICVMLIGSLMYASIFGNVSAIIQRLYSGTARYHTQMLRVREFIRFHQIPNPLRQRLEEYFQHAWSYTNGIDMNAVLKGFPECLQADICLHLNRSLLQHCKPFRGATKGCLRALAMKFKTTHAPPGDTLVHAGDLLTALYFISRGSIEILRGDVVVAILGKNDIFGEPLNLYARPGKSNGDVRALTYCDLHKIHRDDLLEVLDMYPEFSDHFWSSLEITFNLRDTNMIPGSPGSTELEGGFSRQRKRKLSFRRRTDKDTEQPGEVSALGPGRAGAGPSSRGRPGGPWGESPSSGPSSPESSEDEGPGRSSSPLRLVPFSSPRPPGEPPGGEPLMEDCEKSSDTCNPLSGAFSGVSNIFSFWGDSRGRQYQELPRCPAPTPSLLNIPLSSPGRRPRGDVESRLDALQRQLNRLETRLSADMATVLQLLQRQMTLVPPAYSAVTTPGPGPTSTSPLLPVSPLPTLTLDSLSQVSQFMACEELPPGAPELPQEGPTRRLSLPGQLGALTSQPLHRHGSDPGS

SMILES | hERG current change (%, negative = inhibition) at 10uM [%]
COc1ccc(/C=C/C(=O)OCc2cccc([N+](=O)[O-])c2)cc1 | -9.66
Fc1ccc(CN2CCN(c3ccc(Cl)cc3)CC2)cc1 | -13.6
COc1cc(NC(=O)C/C(C)=N/NC(=O)C(=O)NC2CCCCC2)c(OC)cc1Cl | -91.2
CCN(c1ccccc1)S(=O)(=O)c1cccc(C(=O)N(C)CCOc2ccccc2)c1 | -3.95
CN(C)S(=O)(=O)Oc1ccc(Cl)cc1C(=O)Nc1ccc(F)cc1F | -3.01
CS(=O)(=O)Nc1ccc(C(=O)NCCSCc2c(F)cccc2Cl)cc1 | -57.7
Clc1ccc(-c2ccn[nH]2)cc1 | 3.54
CSc1ccc(C(=O)N2CCC(CCC(=O)NC3CC3)CC2)cc1 | -30.8
COc1ccc(S(=O)(=O)N(CC(=O)N2CCOCC2)c2cc(Cl)ccc2OC)cc1OC | -16.6
Cn1c(=O)[nH]c(=O)c2c1nc(SCCN1CCOCC1)n2Cc1ccccc1 | -54.4
CN1C(C(=O)NCc2ccc(OC(F)(F)F)cc2)CC2Cn3c(nc4ccccc43)C21 (stereo not drawn) | -78.7
CN(C)CCN(C(=O)/C=C/c1cccs1)c1nc2c(F)cc(F)cc2s1.Cl | -47.8
CCOC(=O)CNC(=O)N1CCC(CCOc2ccccc2)(C(=O)OCC)CC1 | 1.83
COC(=O)c1cc(S(=O)(=O)NCC2CCN(CCc3ccc(OC)cc3)CC2)cn1C | -61.2
Cc1cc(C)cc(NC(=O)COC(=O)CN=C2NS(=O)(=O)c3ccccc32)c1 | 15.6
Cc1ccc(NC(=O)C2CCCN(c3ncnc4c3nc3n4CCCCC3)C2)cc1Cl (stereo not drawn) | -6.39
CN1CCN(C(=O)CCc2ncc(C(F)(F)F)cc2Cl)CC1 | 11.7
CC1(C)CC(=O)c2cc(N=C/C(C(=O)c3ccccc3)=C(\O)c3ccccc3)c(=O)oc2C1 | 17.6
CC(C)(C)NC(=O)CN(c1cccc([N+](=O)[O-])c1)S(=O)(=O)c1ccccc1 | -11.5
CCC(=O)c1ccc(OCC(O)CN2CCN(S(=O)(=O)N3CCCCC3)CC2)cc1 (stereo not drawn) | -55.1
CSc1ccccc1OCc1cc(C(=O)N2CCC[C@H]2C(N)=O)no1 | 5.26
COc1ccccc1NC(=O)CSc1nc2sc(C)c(C)c2c(=O)n1C | 6.42
CCN1CCN(c2ccc(NC(=O)COc3ccccc3Cl)cc2)CC1 | -40.7

SMILES | hERG current change (%, negative = inhibition) at 10uM [%]
COc1ccccc1CNCc1ccc(C)cc1.O=C(O)C(=O)O | -6.14
CC1CCN(c2cc(N3CCC(C)CC3)c([N+](=O)[O-])cc2/C=C(\C#N)c2nn(-c3ccccc3)c(N)c2C#N)CC1 | -10.2
Cc1cccc(-c2nc(=S)c3c(n2Cc2ccco2)CCCC3)c1 | 7.14
CC(=O)Nc1ccccc1C(=O)OCC(=O)c1ccccc1Cl | -12
CN(Cc1ccccc1)Cc1nc2c(c(=O)n(C)c(=O)n2C)n1CCCc1ccccc1 | -50.3
Cc1ccc(C2C(N)C(=O)N2c2ccc(C)cc2)cc1 (stereo not drawn) | -5.54
Cc1cc(C)n2nc(SCCOc3ccccc3)nc2n1 | -38.7
CCOC(=O)CC1COCCN1C(=O)c1ccc2oc(Cc3ccccc3)nc2c1 (stereo not drawn) | 1.91
Cc1cc(C(=O)N(C)CC2CCCN(CCc3ccc(F)cc3)C2)c(C)o1 (stereo not drawn) | -75.7
COC(=O)C1(Cc2cc(-c3ccc(Cl)cc3)no2)CCN(C(=O)OC(C)(C)C)CC1 | -22.8
CCOC(=O)COn1c(=O)c(-c2ccc(OC)c(OC)c2)[n+]([O-])c2ccccc21 | -11.9
CCOC(=O)CN1C(=O)COc2ccc(Cl)cc21 | 19.2
CCCCn1c(SCC(=O)Nc2cc(C)on2)nnc1-c1ccco1 | -23.3
Cn1c(CC(=O)NNC(=O)c2ccc(F)cc2F)nc2ccccc21 | -7.56
CCC(CC)C(=O)N1N=C(c2ccc(NS(C)(=O)=O)cc2)CC1c1ccc(C)cc1 (stereo not drawn) | -7.85
Cc1ccc(S(=O)(=O)N(C)C)cc1NC(=O)CSc1nnnn1-c1ccc(O)cc1 | -20.9
Cn1c(CCCOc2ccc(Cl)cc2Cl)nnc1SCC(=O)Nc1cccc(F)c1 | -3.24
COCCn1c(SCC(=O)Nc2cccnc2Cl)nc2ccccc2c1=O | 4.53
O=C(Cc1ccccc1F)NC1CCSc2ccccc21 (stereo not drawn) | -13
COc1ccc(C(=O)Nc2ccc(Cl)c(Cl)c2)c(OC)n1 | 14.1
CCC(C)[C@H](NC(=O)NC1CCCc2ccccc21)C(=O)O (stereo partly drawn) | 20.6
C=CCn1c(SCc2c(C(=O)OC)sc(N)c2C(=O)OC)nnc1-c1ccc(Cl)cc1 | -58.1

From paper PMC4336329 (PLoS ONE, 2015)
